Among all 52,000 compounds or so, about 1,700 (3.3%) were called active. The sample holds actives, similar compounds and a random draw of the others, so the mix is not that of the screen. Unmarked numbers belong to inactive results. No stated cut-off is given here; in the data, active means survival mostly below about 52% (no sharp cut-off); inactive means mostly above about 56%.

For 97 compounds, survival results are on record in PubChem BioAssay AID463173 (ICCB-Longwood Screening Facility, Harvard Medical School, 2010).

The subject of this assay is Wild type. Briefly: growth inhibition of S. aureus wild type versus tarO mutant, primary screen, teichoic acid synthesis inhibitors, RN4220, OD600 (AID 463173). The following applies: S. aureus RN4220 wild type/DeltatarO growth, OD600, 18 h, active compounds read low, screened at 18.75 µg/mL (by protocol).
In the case of `CCc1cccc(NCc2ccccc2-c2nnc(-c3ccccc3Cl)o2)c1`, the survival was 81%.

As to `O=C(CCc1cn(Cc2ccccc2F)c2ccccc12)NCc1ccc(Cl)cc1`, the survival was 81%.

`CCN(C(=O)CSc1nc2ccccc2n1CC(=O)Nc1ccccc1C)c1ccccc1`: the survival was -6% (active). In the case of `O=C(O)c1ccc2c(c1)C(=O)NC2=O`, the survival was 113%. Consider `COc1ccc(NC(=O)NC2COc3ccccc3C2)cc1Cl` (configuration not stated), for which the survival is 65%. As for `CC(=O)c1ccc(N2CCN(C(=O)CCS(=O)(=O)c3ccc4c(c3)oc(=O)n4C)CC2)cc1`, the survival is 89%. As for `COc1cccc(N2CCN(C(=O)CCCn3c(=O)[nH]c4ccc(Br)cc4c3=O)CC2)c1`, the survival was 53%. With `N=c1n(CCN2CCCCC2)c2ccccc2n1CC(O)COc1ccc(Cl)cc1Cl` (configuration not stated), the survival was -3% (active). Consider `Cc1nn(-c2nc(-c3ccc(F)cc3)cc(C(F)(F)F)n2)c(C)c1Br`, for which the survival is -2% (active). As for `Cc1ccc(-n2nc(C)c3nc(CCC(=O)Nc4ccc(F)cc4)c(=O)n(C)c32)cc1`, the survival was 80%.

`CCCCN(C)CC(O)Cn1cc(/C=C/C(=O)c2ccc(OC)c(OC)c2)c2ccccc21` (configuration not stated): the survival was 87%. Regarding `Cc1ccc(Cl)cc1NC(=O)c1cc(-c2ccc3c(c2)OCCO3)on1`, the survival is 67%. `COc1cccc(CNC(=O)CCC(=O)N2CC3CCCN3c3ccccc32)c1` (configuration not stated): the survival was 65%. Turning to `CCOc1ccc2nc(NCCCNC(=O)C3CCCO3)c(C#N)cc2c1` (configuration not stated), the survival is 105%.

On to `CCCCN(C(=O)c1cccs1)c1nnc(-c2cc(OC)cc(OC)c2)s1`, for which the survival was 116%. As to `Cc1ccc(C)c(N2CCN(Cc3nnc(-c4ccccc4)o3)CC2)c1`, the survival is 87%.

`Cc1ccc(CNC(=O)CCSCc2ccccc2F)cc1`: the survival was 74%.

For the compound `CCc1nnc(SCc2ccc(F)cc2Cl)c2cc3sccc3n12`, the survival is 93%. With `O=C(COc1ccccc1Cl)OCc1cc(=O)n2nc(C3CCCCC3)sc2n1`, the survival is 71%. Take `COc1cc(NC(=O)CC(C)S(=O)(=O)c2cc3c4c(c2)CCN4C(=O)CC3)cc(OC)c1` (configuration not stated): the survival is 76%. In the case of `CCOc1ccc(OCC)c(S(=O)(=O)N2CCC(C)CC2)c1` it was 102%; in that of `COc1cccc(OCc2nc3ccccc3n2C)c1`, 84%.

With `CC1=CC(C)(C)N(C(=O)Cc2ccccc2)c2ccccc21`, the survival was 126%. For `CCOc1ccc(-c2cc(NC(=O)Nc3ccccc3C(F)(F)F)c(C(=O)OC)s2)cc1`, the survival was 72%. For `Cc1ccc(CN2C(=O)C(O)(CC(=O)c3ccc(C)cc3)c3ccccc32)cc1` (configuration not stated), the survival was 66%. `Cc1cccc(-n2c(-c3ccco3)nc3c(cnn3-c3ccccc3C)c2=O)c1`: the survival is 132%. With `Cc1ccc(C(=O)/C=C/c2cn(CC(O)CN3CCCCCC3)c3ccccc23)cc1` (configuration not stated) the figure was 28% (active); with `COc1cccc(Cn2c(=O)n(-c3cccc(Cl)c3C)c(=O)c3c4c(sc32)CN(C(C)=O)CC4)c1`, 75%. Turning to `Cc1cccc(N2CCN(C(=O)Cn3c(=O)c4cccn4c4ccc(F)cc43)CC2)c1C`, the survival was 85%.

As to `CCOC(=O)c1cc(S(=O)(=O)Nc2ccc(OC)c(Cl)c2)[nH]n1`, the survival is -6% (active). As for `O=c1c(S(=O)(=O)c2ccccc2)cn(Cc2ccc(F)cc2)c2cc(N3CCCCC3)c(F)cc12`, the survival is 74%.

In the case of `CCOc1ccc(-n2c(SCC(=O)N3CCOCC3)nc3c([nH]c4ccccc43)c2=O)cc1`, the survival was -3% (active). Consider `COC(=O)c1sc2cccc(F)c2c1S(=O)(=O)Nc1cc(C)c(Cl)cc1OC`, for which the survival is 85%. In the case of `Cc1ccc(C2Nc3ccccc3-n3c(-c4ccccc4)c4c(=O)n(C)c(=O)n(C)c4c32)cc1` (configuration not stated) it was -8% (active). For the compound `Cc1c(Cl)cccc1NC(=O)CC(c1cccs1)N1Cc2ccccc2C1=O` (configuration not stated), the survival is 0% (active). For the compound `O=C(CCN1CCOCC1)N1N=C(c2ccccc2)CC1c1ccco1` (configuration not stated), the survival was 104%. As to `CCOc1ccccc1NC(=O)CN1c2ccccc2S(=O)(=O)c2ccccc21`, the survival is 10% (active). As to `CC1CCc2onc(C(=O)N3CCN(c4cccc(Cl)c4)CC3)c2C1` (configuration not stated), the survival was 88%. Regarding `Cc1ccc(NC(=O)CSc2nccn2C2CCCC2)cc1Cl`, the survival was 125%.

For the compound `Cc1ccc(OCC(=O)Nc2nnc(S(=O)(=O)N3CCc4ccccc43)s2)cc1`, the survival was 24%. For the compound `Cc1ccc2c(c1C)NC(=O)CC2c1ccc(Cl)cc1Cl` (configuration not stated), the survival was 1% (active). As for `CC(Nc1ccc(-c2nc(-c3ccncc3)no2)cc1[N+](=O)[O-])c1ccccc1` (configuration not stated), the survival is 87%. Regarding `Cc1cccc(OCCCn2c(CCNC(=O)C(C)(C)C)nc3ccccc32)c1`, the survival was 84%. `O=C(Cc1ccc(Cl)cc1)NC1CC(=O)N(c2ccc3c(c2)OCCO3)C1` (configuration not stated): the survival was 58%. For the compound `CC1(C)CC(=O)c2cc(-c3nc(-c4ccc(Cl)cc4)cs3)c(=O)n(-c3ccc(Cl)cc3)c2C1`, the survival is 67%. For the compound `COc1ccccc1N=C1SC(C(=O)Nc2ccccc2OC)CC(=O)N1C` (configuration not stated), the survival is 73%.

As to `Cc1cccc(N2CCCC2=Nc2ccc(Br)cc2C#N)c1`, the survival was 116%.

With `O=C(NCCCN1CCN(c2ccccc2F)CC1)c1sc2ncccc2c1-n1cccc1`, the survival is 81%. Take `COc1ccc(NC(=O)CSc2nc3ccccc3nc2N2CCC(C)CC2)cc1`: the survival is 45%. Consider `CCN(CC)C(=O)Cn1cc(/C=C(\C#N)C(N)=O)c2ccccc21`, for which the survival was 124%. Consider `CC1=C(C(=O)NCCc2ccc(Cl)cc2)C2(CCCCC2)OC1=O`, for which the survival is 73%. Consider `CCc1cccc(C)c1NC(=O)C(CC)Sc1nncn2c1cc1occc12` (configuration not stated), for which the survival was 78%. Consider `O=C(Nc1cccc(C(=O)OCc2cc(=O)n3nc(C4CC4)sc3n2)c1)c1ccccc1`, for which the survival was 1% (active).

For the compound `CCC(=O)N1CCc2cc(Br)cc(S(=O)(=O)CCC(=O)NCCc3cccc(C)c3)c21`, the survival was 45%. For `N#Cc1ccccc1NC(=O)C(=O)NCC(c1cccnc1)N1CCN(c2ccccc2)CC1` (configuration not stated), the survival is 99%. For `CC(C)(C)OC(=O)N1CCC(c2c(C(=O)NCc3ccc(F)cc3)cnn2-c2ccc(F)cc2)CC1`, the survival was -6% (active).

As to `CCN(CC)c1ncnc2c1cnn2-c1cc(Cl)ccc1C`, the survival was -6% (active). In the case of `Cc1ccc2nc(NC(=O)CSc3nccn3Cc3ccc(Cl)cc3)sc2c1`, the survival is 72%. `Cc1cc(C)cc(OCc2cc(=O)n3c(-c4ccccc4)csc3n2)c1`: the survival was 88%. In the case of `Cc1cccc(S(=O)(=O)Nc2cccc(-c3ccc(N4CCCCC4)nn3)c2)c1`, the survival is 69%. With `Cc1ccc(N2CCN(S(=O)(=O)c3ccc(-n4cnnn4)cc3)CC2)c(C)c1` the figure was 97%; with `COc1ccc(N2CCN(c3ccc(-c4nc(-c5cccc(C)c5)no4)cc3[N+](=O)[O-])CC2)cc1`, 89%. In the case of `Cc1nn(-c2ccccc2)c2sc(C(=O)Nc3ccc(Br)cc3)cc12` it was 52%; in that of `COc1ccccc1CNC(=O)Cn1ncc2c3ccccc3n(Cc3ccccc3C)c2c1=O`, 85%. As to `Cc1ccc(OCCn2c(C3CC(=O)N(Cc4ccc(F)cc4)C3)nc3ccccc32)c(C)c1` (configuration not stated), the survival is -15% (active). With `Cc1sc(-n2cccc2)c(C(C)NC(=O)Nc2cccc(C(F)(F)F)c2)c1C` (configuration not stated) the figure was 6% (active). Turning to `CN(C)C(=O)c1ccc(N(C)S(=O)(=O)c2ccccc2)cc1`, the survival is 113%.

In the case of `COc1cc(C2C(=O)N(C3CCCCC3)CC(=O)N2CCc2ccccc2)ccc1OC(C)C` (configuration not stated), the survival was 89%. For the compound `Cc1ccccc1CNC(=O)C(=O)NCC(c1ccco1)S(=O)(=O)c1ccccc1` (configuration not stated), the survival was 76%.

Take `COc1ccc2c(c1)c1c(c(=O)n(Cc3ccccc3)c(=O)n1Cc1ccccc1Cl)n2C`: the survival is 84%.

Take `O=C(C1CCN(S(=O)(=O)c2ccccc2)CC1)N1CCCCC1`: the survival is 96%.

In the case of `CCN(c1ccccc1)S(C)(=O)=O`, the survival was 101%.

Consider `Brc1cccc(-c2nnn3c2nc(N2CCCCC2)c2ccccc23)c1`, for which the survival was 76%. `COc1ccc(-c2cc(C(=O)O)n(Cc3ccccc3)n2)cc1`: the survival was 63%. Take `CC(C)c1cc2cc(/C=C/C(=O)O)c(O)cc2o1`: the survival was 39%. Regarding `COc1ccc(Nc2ncnc3sc4c(c23)CCCC4)cc1`, the survival was 73%. Consider `COc1ccc(-c2nc3ccccc3n3c(-c4cccc(C)c4)c4c(=O)n(C)c(=O)n(C)c4c23)cc1OC`, for which the survival was 77%.

In the case of `O=C(C1CCN(c2ncnc3c2nc2n3CCCCC2)CC1)N1CCN(c2ccc(Cl)cc2)CC1`, the survival is 55%.

As for `CC(=O)N1c2ccccc2C(=O)C1N1CCN(c2cc(Cl)ccc2C)CC1` (configuration not stated), the survival was 138%. `Cc1cccc(Cn2cccc2CNS(=O)(=O)c2ccccc2F)c1`: the survival was -4% (active).

Regarding `CCn1c(C(=O)NCc2cc(Br)ccc2OC)cc2oc3ccccc3c21`, the survival is 78%. Take `COC(=O)C1CCN(C(c2ccccc2Cl)c2sc3nc(-c4ccco4)nn3c2O)CC1` (configuration not stated): the survival is 80%. For `Cc1cc(Nc2ccc(Br)c(C)c2)n2nc(-c3ccco3)nc2n1`, the survival was -6% (active). As for `Nc1ccc2c(c1)ncn2CCO`, the survival is 115%. With `Cc1cc(C)cc(-n2ccnc(NCCc3ccccc3)c2=O)c1` the figure was 75%; with `Cc1ccc(NC(=O)CCc2c(C)nn(-c3ccc(N4CCCCC4)nn3)c2C)cc1F`, 146%; with `CCOC(=O)c1cccc2c1N[C@@H](c1ccc(F)cc1)[C@H]1CC=C[C@@H]21`, 12% (active). In the case of `COc1ccc(C(=O)Nc2cccc(-c3cn4ccsc4n3)c2)cc1OC` it was 76%; in that of `CCN(C(=O)CSc1nc(-c2ccccc2)no1)c1ccccc1`, 85%. Take `COc1ccccc1C(=O)Nc1cccc(C(=O)OCc2cc(=O)n3ccsc3n2)c1`: the survival is -6% (active). In the case of `CCN(CC)CCCNC(=O)c1ccc2c(c1)N(Cc1c(F)cccc1Cl)C(=O)c1ccccc1S2` it was 139%; in that of `Cc1ccc([N+](=O)[O-])cc1NC(=O)CN(c1ccccc1)S(=O)(=O)N(C)C`, 69%; in that of `O=C(CCC(=O)N1CC2CCCN2c2ccccc21)NCc1ccccc1` (configuration not stated), 88%. As to `COc1ccc(C(=O)/C=C/c2cn(CC(O)CN(CC(C)C)CC(C)C)c3ccccc23)cc1OC` (configuration not stated), the survival is 60%.

As for `Cc1cccc(N2C(=O)C(CC(=O)Nc3cccc(F)c3)N(CCc3ccncc3)C2=O)c1` (configuration not stated), the survival was 84%. In the case of `CC(=O)Nc1ccc(S(=O)(=O)N2CCC(C)CC2)cc1`, the survival was 112%.

For `CN(C)c1ccc(NC(=O)CN2C(=O)c3ccccc3Sc3ccc(C(=O)N4CCCC4)cc32)cc1`, the survival was -4% (active).
